Activity calls are given as the source filed them. Calls come from the whole dose curve.
conditions: Ebola virus entry cell assay, ratio channel

Row | Compound | outcome | AC50
1 | C1N2CN3CN1CN(C2)C3 | inactive | 
2 | Nc1nc(=S)c2[nH]cnc2[nH]1 | inactive | 
3 | CC(C)Nc1cccnc1N1CCN(C(=O)c2cc3cc(NS(C)(=O)=O)ccc3[nH]2)CC1 | inactive | 
4 | O=C1[C@H](CC[C@H](O)c2ccc(F)cc2)[C@@H](c2ccc(O)cc2)N1c1ccc(F)cc1 | inactive | 
5 | C[C@H]1O[C@H](O[C@H]2[C@H](O)[C@@H](O)[C@@H](O[C@H]3[C@H](O)[C@@H](O)[C@H](O)O[C@@H]3CO)O[C@@H]2CO)[C@H](O)[C@@H](O)[C@@H]1N[C@H]1C=C(CO)[C@@H](O)[C@H](O)[C@H]1O | inactive | 
6 | CCCN1C[C@H](CSC)C[C@@H]2c3cccc4[nH]cc(c34)C[C@H]21 | inactive | 
7 | COC(c1ccccc1)(c1ccccc1)[C@H](Oc1nc(C)cc(C)n1)C(=O)O | inactive | 
8 | O=C1C(=O)c2ccccc2C(O)=C1C1CCC(c2ccc(Cl)cc2)CC1 (centres undefined) | inactive | 
9 | CN(C)CC[C@@H](c1ccc(Br)cc1)c1ccccn1 | inactive | 
10 | C[C@@H](O)[C@H]1C(=O)N2C(C(=O)O)=C(S[C@@H]3CN[C@H](C(=O)N(C)C)C3)[C@H](C)[C@H]12 | inactive | 
11 | COc1c(C)c2c(c(O)c1C/C=C(\C)CCC(=O)O)C(=O)OC2 | inactive | 
12 | COc1ccccc1OCC(O)CN1CCN(CC(=O)Nc2c(C)cccc2C)CC1 (centres undefined) | inactive | 
13 | CC/C(=C(\c1ccccc1)c1ccc(OCCN(C)C)cc1)c1ccccc1 |  | 1.26 µM (active)
14 | C[C@@H](c1ncncc1F)C(O)(Cn1cncn1)c1ccc(F)cc1F (some centres undefined) | inactive | 
15 | Nc1nnc(-c2cccc(Cl)c2Cl)c(N)n1 | inactive | 
16 | CC(CN1c2ccccc2Sc2ccccc21)N(C)C (centres undefined) |  | 20 µM (active)
17 | O=C(O)P(=O)(O)O | inactive | 
18 | COc1cc2c(c(OC)c1OC)-c1ccc(OC)c(=O)cc1[C@@H](NC(C)=O)CC2 |  | 0.316 µM (active)
19 | COc1cc(Cc2cnc(N)nc2N)cc(OC)c1OC | inactive | 
20 | Cc1cc2c(s1)Nc1ccccc1N=C2N1CCN(C)CC1 | inactive | 

Row | Compound | outcome | AC50
21 | COc1cc(NCc2ccc3nc(N)nc(N)c3c2C)cc(OC)c1OC | inactive | 
22 | CN(C)CCCN1c2ccccc2Sc2ccc(Cl)cc21 |  | 10 µM (active)
23 | CN(C)/N=N/c1nc[nH]c1C(N)=O | inactive | 
24 | CNCCCC1c2ccccc2C=Cc2ccccc21 |  | 8.91 µM (active)
25 | Nc1nc(F)nc2c1ncn2[C@@H]1O[C@H](CO)[C@@H](O)[C@@H]1O | inactive | 
26 | CC[C@@H]([C@H](C)O)n1ncn(-c2ccc(N3CCN(c4ccc(OC[C@@H]5CO[C@@](Cn6cncn6)(c6ccc(F)cc6F)C5)cc4)CC3)cc2)c1=O |  | 8.91 µM (active)
27 | NC(=O)OCC(COC(N)=O)c1ccccc1 | inactive | 
28 | C[N+]1(C)CCC(OC(=O)C(O)(c2ccccc2)C2CCCC2)C1 (centres undefined) | inactive | 
29 | CC(C)(C(=O)O)c1ccc(C(O)CCCN2CCC(C(O)(c3ccccc3)c3ccccc3)CC2)cc1 (centres undefined) | inactive | 
30 | Cc1cccc(Nc2ccncc2S(=O)(=O)NC(=O)NC(C)C)c1 | inactive | 
31 | NC12CC3CC(CC(C3)C1)C2 | inactive | 
32 | CCC1=C[C@@H]2CN(C1)Cc1c([nH]c3ccccc13)[C@@](C(=O)OC)(c1cc3c(cc1OC)N(C)[C@H]1[C@@](O)(C(=O)OC)[C@H](OC(C)=O)[C@]4(CC)C=CCN5CC[C@]31[C@@H]54)C2 |  | 0.282 µM (active)
33 | CCN(CC)C(=S)SSC(=S)N(CC)CC | inactive | 
34 | CCOC(=O)[C@H](CCc1ccccc1)N[C@@H](C)C(=O)N1Cc2cc(OC)c(OC)cc2C[C@H]1C(=O)O | inactive | 
35 | CCc1c2c(nc3ccc(OC(=O)N4CCC(N5CCCCC5)CC4)cc13)-c1cc3c(c(=O)n1C2)COC(=O)[C@]3(O)CC | inactive | 
36 | CN(C)c1nc(N(C)C)nc(N(C)C)n1 | inactive | 
37 | CC1(C)S[C@@H]2[C@H](NC(=O)C(C(=O)O)c3ccccc3)C(=O)N2[C@H]1C(=O)O (some centres undefined) | inactive | 
38 | CC[C@]1(O)C[C@@H]2CN(CCc3c([nH]c4ccccc34)[C@@](C(=O)OC)(c3cc4c(cc3OC)N(C)[C@H]3[C@@](O)(C(=O)OC)[C@H](OC(C)=O)[C@]5(CC)C=CCN6CC[C@]43[C@@H]65)C2)C1 |  | 0.01 µM (active)
39 | Nc1nc2c(ncn2COC(CO)CO)c(=O)[nH]1 | inactive | 
